This is a sample that favours compounds with a hit; in the whole collection about 3.7% have one here.
ANO1 activ = TMEM16A chloride channel activators or potentiators, primary screen, cell-based, HTS; HEK293 TMEM16A/YFP-H148Q/I152L, iodide quench fluorescence; active compounds read low; B-score at 10 µM; 340,000 tested, 0.3% active;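 active = fluorescence-ratio B-score plate-corrected deviation score at least 3 library SD below zero, with starting fluorescence score within 5 deviations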;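 also: channel opened by trigger with iodide after compound preincubation; score built on the fluorescence ratio of max minus min over baseline; more negative score means more quench and so TMEM16A activation or potentiation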
CHT PAM = CHT positive allosteric modulators, primary screen, cell-based, membrane potential dye, choline EC20. High affinity choline transporter 1 (Homo sapiens), Q9GZV3. CHT-expressing cells; active compounds read high; LV-AA mutant CHT in HEK293 cells. B-score at 10 µM. 310,000 tested, 0.49% active;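 active = initial fluorescence not abnormally high and integrated response B-score, plate-corrected, over 3 SD above library mean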
GPR7 antag = GPR7 receptor antagonists, primary screen, cell-based, fluorescence, single concentration; inhibition, % at 4.4 µM; Neuropeptides B/W receptor type 1 (Homo sapiens), P48145; GPR7-expressing cells, fluorescence antagonist assay; 290,000 tested, 1.1% active; AID 1861, 2009; in the data active = inhibition above about 16%, passing the limit was not always enough;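 also: cells stimulated with the agonist NPW; 0% = agonist with vehicle and 100% = vehicle without agonist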
CHT inh = inhibitors of human choline transporter CHT. AID 488975, 2010. 310,000 tested, 0.86% active. CHT-expressing cells, membrane potential dye, choline response; active compounds read low. B-score at 10 µM. High affinity choline transporter 1 (Homo sapiens), Q9GZV3;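 active = B-score over 3 SD under the library average, and starting fluorescence ratio not unusually high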;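 also: choline stimulus applied at its EC90 after an EC20 pre-addition; B-score computed on integrated fluorescence ratio after choline addition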
TMEM16A inh = TMEM16A chloride channel inhibitors, primary screen, cell-based, HTS; HEK293 TMEM16A/YFP iodide influx fluorescence, ionomycin; normalized B-score (activity score, 25-100; higher = stronger inhibition) at 10 µM; 310,000 tested, 1.2% active;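 active = ratio plate-corrected score three or more library SD toward inhibition, starting fluorescence score within five deviations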;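 also: score derived from kinetic fluorescence span divided by baseline fluorescence per well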
Kir21 block = inhibitors of mouse Kir2.1 inward-rectifier potassium channel; B-score at 10 µM; 310,000 tested, 0.85% active; HEK293-Kir2.1, FluxOR thallium flux fluorescence; active compounds read low; AID 1672, 2009; Inward rectifier potassium channel 2 (Mus musculus), P35561;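 active = fluorescence ratio B-score at or below minus 3 SD of library scores, with starting-brightness B-score within 2 SD, cut at about -4.2 in these data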;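 also: channel flux triggered by added potassium and thallium sulfate stimulus; B-score of peak minus minimum fluorescence over baseline after thallium stimulus; more negative B-score means stronger Kir2.1 block with less thallium influx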
Target sequence (P35561 whole entry, looked up): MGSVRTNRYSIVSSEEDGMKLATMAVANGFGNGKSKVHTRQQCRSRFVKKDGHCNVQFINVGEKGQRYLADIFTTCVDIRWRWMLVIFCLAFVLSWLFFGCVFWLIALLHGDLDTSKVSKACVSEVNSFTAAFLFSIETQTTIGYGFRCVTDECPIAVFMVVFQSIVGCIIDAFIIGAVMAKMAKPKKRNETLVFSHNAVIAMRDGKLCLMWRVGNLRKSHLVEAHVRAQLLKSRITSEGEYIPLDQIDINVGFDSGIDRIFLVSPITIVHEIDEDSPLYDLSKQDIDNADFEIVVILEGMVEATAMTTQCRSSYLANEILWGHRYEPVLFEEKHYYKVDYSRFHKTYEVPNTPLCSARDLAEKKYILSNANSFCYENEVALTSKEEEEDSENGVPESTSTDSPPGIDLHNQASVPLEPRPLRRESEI
* marks the source's active call; other numbers are inactive results; i = inactive; · = not tested or not shown.

SMILES	ANO1 activ	CHT PAM	GPR7 antag	CHT inh	TMEM16A inh	Kir21 block
NS(=O)(=O)c1cccc(NC(=O)CSc2nc3nc(-c4cccs4)cc(C(F)(F)F)c3c(=O)[nH]2)c1	i	i	-13	i	i	-1.2
O=C(CSc1nc2ccccc2c(=O)n1-c1ccccc1)N1CCCc2ccccc21	i	i	-6	i	i	1
CCCOC(=O)c1ccc(OC(=O)c2ccco2)cc1	i	i	5	i	i	-4.4*
Cc1ccc(S(=O)(=O)N(C)C)cc1NC(=O)COC(=O)c1sc2cc(Cl)ccc2c1Cl	i	i	0	i	i	-1.2
C#CCOCCOCCOCCNc1nc(N2CCN(C(=O)CCCCCCCCCCNC(=O)[C@@H](CCSC)n3cc(CCO)nn3)CC2)nc(N2CCN(C(=O)CCCCCCCCCCNC(=O)[C@H]([C@@H](C)CC)n3cc(CCCCCN)nn3)CC2)n1	·	i	·	i	100*	·
c1ccc(C(=C2CCCO2)c2ccccc2)cc1	i	·	·	·	·	·
CC(CC(=O)Nc1ncc([N+](=O)[O-])s1)c1ccccc1 (stereo not drawn)	i	i	9	i	100*	-0.02
CCCn1c(=O)c2[nH]c(-c3ccc(OCC(=O)Nc4ccc(C#N)cc4)cc3)nc2n(CCC)c1=O	i	i	·	i	i	·
CCCCCC(=O)Nc1ccccc1N1CCOCC1	i	i	-4	i	i	-2.2
CC(=O)CC(=O)NC(=NC1CCCCC1)Nc1nc(C)cc(C)n1	i	i	21*	i	i	-1.1
CCCc1nnc2n1N=C(c1ccc(OC)c(OC)c1)CS2	i	i	-3	-5*	i	1.6
COc1ccccc1CNC(=O)CCNC(=O)c1ccco1	i	·	·	·	·	·
c1ccc(Cn2nnnc2C(c2cccs2)N2CCCCCC2)cc1 (stereo not drawn)	i	i	-10	i	100*	-1.4
OCCNCc1c(OCc2ccc(Cl)cc2)ccc2ccccc12	i	i	23	i	i	-6.8*
Cc1sc2ncnc(N3CCC(C(=O)NNC(=O)COc4ccc(Br)cc4)CC3)c2c1C	i	i	·	i	100*	0.2
O=C(N/N=C/c1cc([N+](=O)[O-])ccc1Cl)c1cc(-c2ccccc2)nc2ccccc12	i	i	-5	i	i	-0.66
COC(=O)c1ccc(NC(=O)C2CCCN2C(=O)OCc2ccccc2)cc1 (stereo not drawn)	i	i	-1	i	i	0.61
COc1cc(OC)c(NS(=O)(=O)c2cc(Br)cnc2N)cc1Cl	i	i	-10	i	i	-5.8*
NS(=O)(=O)c1cccc(NS(=O)(=O)c2ccc(/C=C/C(=O)O)cc2)c1	i	i	-20	i	i	1.9
CCOc1ccccc1OCCn1ncc2ccc(OC)c(OC)c2c1=O	i	i	3	i	i	-1.4
NC(=S)N/N=C/c1ncc(C(F)(F)F)cc1Cl	i	i	-8	i	i	0.17
Cc1ccc(NC(=S)N(Cc2ccc(Cl)cc2)Cc2ccc(C(=O)O)cc2)cc1Cl	i	i	18	i	25*	0.74
O=S(=O)(Nc1nc(-c2sccc2Cl)cs1)c1cc(Cl)ccc1Cl	i	i	-11	i	100*	1.3
COc1ccc(CC(=O)NCc2ccc(F)cc2)cc1S(=O)(=O)N1CCOCC1	i	·	·	·	·	·
O=C(Nc1cccc(S(=O)(=O)NC2=NCCCCC2)c1)C1COc2ccccc2O1 (stereo not drawn)	i	i	0	i	i	1.2
SMILES	ANO1 activ	CHT PAM	GPR7 antag	CHT inh	TMEM16A inh	Kir21 block
Cc1nnc(Sc2cc(NCCCO)c([N+](=O)[O-])c3nonc23)s1	i	·	16	·	·	-7.1*
Cc1cc2[nH]c3c(c[n+](C)c4ccccc34)c2cc1C	i	i	-3	i	i	-7.8*
COc1ccc(OC)c(CCNC(=O)CCc2cn(C)c3ccccc23)c1	i	i	22	i	i	-5.6*
COc1ccc(N=C(c2ccccc2)c2c(C)[nH]n(-c3ccccc3)c2=O)c(OC)c1	i	i	-15	i	i	-0.7
CCc1ccccc1NC(=O)Cn1nc(C)n2cccc2c1=O	i	i	-15	i	i	2.8
COc1cc(/C=N/NC(=S)NC2CC3CC2C2C=CCC32)ccc1O (stereo not drawn)	i	i	-23	i	100*	-1.3
CCc1nc(NCCCn2ccnc2)c2oc3ccccc3c2n1	-26*	i	-11	i	i	-0.04
O=S(=O)(NCCc1cn2ccccc2n1)c1ccc(-c2ccccc2)cc1	i	i	2	i	i	-4.2*
O=C(Nc1ccccc1)c1nnsc1S(=O)c1ccc(Cl)cc1 (stereo not drawn)	-9.3*	i	4	i	i	0
CCOc1ccccc1NC(=O)Cn1c(-c2ccc(Cl)cc2)noc1=O	i	i	3	i	i	0.21
COCCn1c(-c2ccccc2)csc1=Nc1cccnc1	i	i	-4	i	25*	0.82
Cc1nn(-c2ccccc2)c(C)c1NC(=O)COc1ccc(Br)cc1Cl	i	i	-8	i	25*	-0.06
Cc1ccc(C(=O)N[C@@H](C)CN2C3=NC[C@H](C(C)C)N3C[C@H]2Cc2ccc(O)cc2)cc1Br	i	i	25	i	i	-2.4
CCOC(=O)N1CCN(c2ccc(C(=O)c3cccc(F)c3)cc2)CC1	i	i	17	i	25*	0.57
Oc1ccccc1CN(Cc1ccco1)CC(O)COCc1ccc(Cl)cc1 (stereo not drawn)	i	i	1	i	i	-0.85
CC(=O)Nc1nc2ccccc2n1CCN1CCOCC1	i	i	-4	i	i	0.29
CC1CCCN(CCOCCOc2ccc(Br)cc2Cl)C1 (stereo not drawn)	i	i	14	i	i	-1.3
CC(C(=O)NCc1ccc(F)cc1)c1ccc([N+](=O)[O-])cc1 (stereo not drawn)	i	i	4	i	i	-0.53
CC(=O)Nc1ccc(Sc2ncccc2C(=O)Nc2cc(Cl)cc(Cl)c2)cn1	i	i	-4	i	i	-0.97
C[C@H]1[C@H](C)CC[C@]2(C(=O)O)CC[C@]3(C)C(=CC[C@@H]4[C@@]5(C)CC[C@H](O)C(C)(C)[C@@H]5CC[C@]43C)[C@H]12	i	i	·	i	i	·
COC(=O)c1ccccc1NC(=O)c1cc[n+]([O-])cc1	i	i	-4	i	i	-3.2
CCOc1c(OC(C)=O)ccc(/C=C2\N=C(SCC)SC2=O)c1[N+](=O)[O-]	i	i	-3	-5.8*	100*	2
CC1(c2ccc(OC(F)F)cc2)NC(=O)N(CC(=O)Nc2cccc(S(N)(=O)=O)c2)C1=O (stereo not drawn)	i	i	-13	i	i	-0.57
CCOC(=O)N1CCN(Cc2nc(N)nc(Nc3ccc(OC)cc3)n2)CC1	i	i	-9	i	i	-0.67
